Data reported in PubChem BioAssay AID2417 (National Center for Advancing Translational Sciences (NCATS), 2010).
The whole screen tested about 140,000 compounds, of which about 4,300 (3.1%) were called active. Inconclusive results (about 21%) are left out.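 Rule for the calls: active = readout at or below -70, meaning at least 70% loss of cells showing the perinucleolar compartment, a nuclear body marking cancer cells; inconclusive = readout between -30 and a set limit; inactive = the rest.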 Only a selection was taken, and actives are over-represented in it overall.

Assay: High Content Assay for Compounds that inhibit the Assembly of the Perinucleolar Compartment;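 note: plate controls were DMSO wells for no effect and camptothecin positive control wells for full effect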
Conditions: PC3M PTB-GFP, PNC prevalence imaging, 16 h; at 10 µM; hits give low values
Text: High Content Assay for Compounds that inhibit the Assembly of the Perinucleolar Compartment NIH Chemical Genomics Center [NCGC] NIH Molecular Libraries Probe Centers Network [MLPCN] MLPCN Grant: MH082371-01A2 Assay Submitter (PI): Sui Huang, Northwestern University, Feinberg School of Medicine, Cell and Molecular Biology, Chicago, Illinois. The perinucleolar compartment (PNC) is a non-membrane-bound nuclear subdomain that is associated with but structurally distinct from the nucleolus. The PNC is a heritable trait, in which the number of PNCs per cell in daughter cells often mimics that of their mother cells. The PNC is heterogeneous in shape, is stable through interphase, disassembles during mitosis, and reassembles in early G1. The PNC is concentrated with newly synthesized RNA polymerase III (pol III) RNAs (MRP RNA, RNAse P H1 RNA, hY RNAs[hY1, 2, 5], Alu RNA, and SRP [7SL] RNA) and RNA binding proteins (nucleolin, PTB, CUG-BP, KSRP, Raver1, Raver2, and Rod). […] Extensive in vitro studies have shown that the PNC is unique to tumor cells and preferentially forms in tumor cells derived from solid tissues. Examination of cancer cell lines from various origins and malignant capacities has shown that PNC prevalence correlates with the malignancy of tumors and has the potential to be developed as a pan-cancer prognostic marker. […] Although the PNC is associated with a DNA locus and a handful of components have been identified, much remains to be investigated regarding the structure and function of the PNC and its mechanistic link to cancer. We have previously shown that PNC prevalence reduction is a valid strategy to identify compounds that can be used to study the structure and function of the PNC. It is necessary, however, to create a screening platform that is able to test a large number of compounds in an automated fashion. Here we report the development and robustness of an automated whole-cell phenotypic image-based screening assay that is capable of identifying such compounds.
PNC High Content Imaging Assay Procedure: 1. Cells at a density of 75-90% confluency in T175 flasks were harvested using 7 ml TrypLE Express cell dissociation reagent. After dissociation (5 minutes room temperature incubation) 10 ml of complete media was added to the TrypLE/cell suspension. The liquid was transferred to a 50 ml Conical tube and cells were pelleted at 1000 RPM for 5 min. Supernatant was removed and cells were resuspended to a final density of 150-200 cells/ul in complete media. 2. Cells were plated in 5 ul volume (750-1000 cells/well) into 1536 well Black uclear Aurora Low Base plates and allowed to recover and adhere at 37 C in a humidified 5% CO2 incubator for 4 hours. 3. After 4 hour incubation, compound libraries (23 nl of […] in columns 5-48) were transferred to the plates in duplicate using a 1536 well pintool. Camptothecin positive control (59 uM final) was added to column 2 and 1:3 dilutions of camptothecin was added to column 3. DMSO negative controls were present in columns 1 and 4. 4. After a 16 hour incubation in the 37 C incubator, cells were fixed by the addition of 4 ul of 6% EM grade paraformaldehyde (containing 0.1% triton X 100) directly to the cells. The plates were incubated at room temperature for 20 minutes. The liquid was removed using a 32 channel Kalypsys aspirator and the fixed cells were washed twice with 5 ul PBS followed by a final addition of 5 ul PBS containing 1 ug/ml Hoechst 33342. 5. Fixed plates were sealed and sotred at 4C until imaged. 6. Plates were imaged on an InCell 1000 automated microscope using a 20 x objective, a standard FITC filter set, no camera binning, and an exposure time of ~100-150 msec/well. 7. Data analysis. PNC prevalence was determined using the Multitarget analysis module from InCell Workstation software (V3.5 ) and analysis was run on a quad core workstation using the Incell Developer Toolbox (V1.7). […]

Structure (SMILES) | activity change (PNC), negative = inhibition
CCNc1nc(NC(C)C)nc(N2CC(=O)N(CC(=O)OCC)C2=N)n1 | 3.87% (inactive)
Cc1cc(OCCN2CCCC2)ccc1C(C)C | -100% (active)
Cc1nn(-c2ccccc2)c(Cl)c1/C=C/C(=O)c1ccc(O)cc1 | -91.6% (active)
CCOC1CCCCC1NS(=O)(=O)c1ccc(Cl)cc1 (stereo not drawn) | 21.4% (inactive)
Cc1nnnn1/C(=C\c1ccccc1)C(=O)OCC(=O)N1CC2(C)CC1CC(C)(C)C2 (stereo not drawn) | 23.1% (inactive)
COc1ccc(C/C(C)=N/NC(=O)c2ccncc2)cc1 | 36.6% (inactive)
O=C(Nc1cccc(F)c1)c1ccc(S(=O)(=O)N2CCCC2)cc1 | 8.69% (inactive)
COc1ccc(/C=C/C(=O)Nc2ccc3c(c2)OCCO3)cc1OC | -11.1% (inactive)
CNC(=O)CSc1nnnn1-c1ccc(C)cc1C | -10.4% (inactive)
CCOC(=O)c1nc(Nc2ccc(C(=O)OC)cc2)c2ccccc2n1 | -9.55% (inactive)
COc1ccc(C(=O)Nc2nc(-c3ccc(OC)cc3)c(-c3ccc([N+](=O)[O-])cc3)s2)cc1 | -23.3% (inactive)
CC(C)C(=O)NC(NC(=S)NC1CCS(=O)(=O)C1)C(Cl)(Cl)Cl (stereo not drawn) | -100% (active)
C/C(=N\NC(=O)c1ccc(CSc2nc(C)cc(C)n2)cc1)C1CCCCC1 | 28.4% (inactive)
CCCc1cc(-c2nc(-c3ccc(C)cc3)cs2)ccn1 | 10.4% (inactive)
O=C(Nc1ccccc1F)c1ccccc1-c1ccc(C(F)(F)F)cc1 | 16.7% (inactive)
COC(=O)NNC(=O)C1CCC(C)CC1 (stereo not drawn) | 21.6% (inactive)
CCOc1ccc(NC(=S)N2CCC(N(C)CC3CCCO3)CC2)cc1 (stereo not drawn) | 0.566% (inactive)
CC(=O)NC1C(Oc2ccc(C)cc2)OC2COC(c3ccco3)OC2C1O (stereo not drawn) | -119% (active)
CC(C)n1c(NCc2c[nH]c3ccccc23)nc2ccccc21 | -100% (active)
O=S(=O)(c1ccc(F)cc1)N1CCN(C(=S)NCc2ccco2)CC1 | 8.43% (inactive)
O=C(Cc1cc(=O)[nH][nH]1)N/N=C/c1ccccc1[N+](=O)[O-] | -21.2% (inactive)
CN(c1ccccc1)S(=O)(=O)c1ccc(Cl)c(C(=O)NCCc2c[nH]c3ccccc23)c1 | -83.7% (active)
COc1ccc(CCC(=O)OCC(=O)Nc2ccc(C)c(S(=O)(=O)N(C)C)c2)cc1 | 34.8% (inactive)
Cc1ccc(OCC(=O)Nc2ccc(-c3nnc(-c4ccco4)o3)cc2)cc1 | 63.9% (inactive)

Structure (SMILES) | activity change (PNC), negative = inhibition
CCc1nnc(NC(=O)CCN(c2ccc(C)cc2)S(=O)(=O)c2ccccc2)s1 | 2.13% (inactive)
Cc1cc(C)cc(NC(=S)NCCCN2CCOCC2)c1 | 26.5% (inactive)
O=C1CCCc2nn(-c3ccccc3)nc21 | -100% (active)
CCOC(=O)c1[nH]c2ccc(OC)cc2c1NC(=O)N1CCOCC1 | -102% (active)
CCc1cccc(NC(=O)CCC(=O)O)c1 | -102% (active)
CONc1nc2nonc2nc1NOC | 47% (inactive)
COc1ccccc1N1CCN(C(=O)c2c(-c3c(Cl)cccc3Cl)noc2C)CC1 | -86.9% (active)
CC1(C)Cc2cccc(OCC(=O)N3CCN(c4ccc([N+](=O)[O-])cc4)CC3)c2O1 | 7.92% (inactive)
COc1cccc(/C=N\NC(=O)C2=NNC(=O)C2C)c1O (stereo not drawn) | -8.21% (inactive)
CCc1ccc(C2C(C#N)=C(N)Oc3n[nH]c(CC(=O)OC)c32)cc1 (stereo not drawn) | 18.8% (inactive)
O=C(CSCc1ccc(Cl)cc1)N1CCN(Cc2ccc3c(c2)OCO3)CC1 | -86.5% (active)
CN(C)S(=O)(=O)c1ccc(N2CCCC2=O)c([N+](=O)[O-])c1 | 43.2% (inactive)
COc1ccc(CCNC(=O)CCCCn2c(=O)[nH]c3ccccc3c2=O)cc1OC | -14.6% (inactive)
COc1cc(NS(=O)(=O)c2ccc(N/C=C(\C=O)c3nc4cc(Cl)ccc4o3)cc2)nc(OC)n1 | -105% (active)
CCOC(=O)C(C)Sc1nc2ccccc2c(=O)n1CC1CCCCC1 (stereo not drawn) | 0.699% (inactive)
O=C(Nc1ccccc1Cc1ccccc1)c1ccc2c(c1)SC1=NS(=O)(=O)CCN12 | 18.7% (inactive)
O=C(O)c1ccc(/C=N/NC(=O)c2ccc(Br)cc2)cc1 | -18.4% (inactive)
C=CCn1c(SCC(=O)NC23CC4CC(CC(C4)C2)C3)nc(O)cc1=O | -100% (active)
CC(C)n1c(SCC(=O)Nc2ccccc2N2CCCCC2)nc2c1c(=O)n(C)c(=O)n2C | -24% (inactive)
Cc1ccc(-n2[nH]c(C)c(/C=N/NC(=O)c3cccc([N+](=O)[O-])c3)c2=O)cc1C | 3.84% (inactive)
CCCCN(C)c1ccc([N+](=O)[O-])cc1 | 22.3% (inactive)
COCC(C)n1c(C)cc(C(=O)CSc2cc(C)c3ccccc3n2)c1C (stereo not drawn) | -11.6% (inactive)
Cc1ccc(/C(N)=N/OC(=O)COc2ccc(Cl)c(C)c2)cc1 | 48.8% (inactive)
CCCCOc1ccc(NC(=O)[C@@H]2CCCN2C(=O)C2CCN(S(=O)(=O)c3ccc(C)cc3)CC2)cc1 | 7.21% (inactive)

Structure (SMILES) | activity change (PNC), negative = inhibition
COCCNC(=O)C(c1ccc(C)o1)N(Cc1ccccc1)C(=O)Cn1nnc2ccccc21 (stereo not drawn) | -83.4% (active)
CSc1ccccc1NC(=O)c1cc(C2CC2)on1 | -108% (active)
CN1CCCC(OC(=O)COc2ccc(Br)cc2)C1 (stereo not drawn) | -86.4% (active)
NC1=C([N+](=O)[O-])C(c2ccccc2)C2=C(CCCC2=O)O1 (stereo not drawn) | 6.59% (inactive)
Cc1nn(-c2ccccc2)c(C)c1/C=C/C(=O)OC(C)C(N)=O (stereo not drawn) | 7.76% (inactive)
Cc1ccc(C(=O)OCc2nc(N)nc(Nc3ccccc3C)n2)cc1 | -25% (inactive)
CC(=O)c1c(Nc2ccccc2)sc(C(=O)c2ccccc2)c1C | 73.7% (inactive)
O=C(NCCc1ccccc1)/C(=C\c1ccc([N+](=O)[O-])cc1)NC(=O)c1ccccc1 | -6.81% (inactive)
CCOc1ccccc1NC(=O)Nc1cc(OC)ccc1OC | 48.5% (inactive)
Cc1cccc2cc(C#N)c(N3CCCC3)nc12 | -8.64% (inactive)
O=C(NC1CCC(O)CC1)c1ccc(S(=O)(=O)NCc2ccco2)cc1 (stereo not drawn) | -13.5% (inactive)
O=C(CCN1C(=O)C2C3C=CC(C3)C2C1=O)Nc1ccccc1F (stereo not drawn) | 25% (inactive)
COc1ccc(NC(=S)NC2CCS(=O)(=O)C2)cc1 (stereo not drawn) | 36.6% (inactive)
O=C(CCc1nc2ccccc2c(=O)[nH]1)OCC(=O)c1cccc(Cl)c1 | 9.28% (inactive)
COc1ccc(C2COC(=O)C2=N)c(NC(=O)c2ccccc2)c1 (stereo not drawn) | -25.6% (inactive)
Cc1nc2scc(-c3cccs3)c2c(=O)n1N | 38.3% (inactive)
Cc1ccc(C)c2[nH]c(=O)c(CCNC(=O)c3cccs3)cc12 | 36.1% (inactive)
COc1ccc(/C(N)=N/OC(=O)Cc2ccccc2)cc1 | 17.5% (inactive)
COC(=O)Cc1csc(/N=C/c2c(O)n(-c3cccc(C(F)(F)F)c3)c(=O)c3ccccc23)n1 | -11.4% (inactive)
CCCCC(=O)N/N=C(\C)CC(=O)Nc1cc(Cl)ccc1OC | 41.6% (inactive)
O=C(O)C1CC(=O)N(Cc2cccnc2)C1 (stereo not drawn) | -9.97% (inactive)
Cc1cc(C)c(C2C3=C(Nc4c2c(C)nn4-c2ccccn2)c2ccccc2C3=O)c(C)c1 (stereo not drawn) | -28.9% (inactive)
Cc1cc(Cl)ccc1NC(=S)N1CCC(C(N)=O)(N2CCCCC2)CC1 | 74.5% (inactive)
CCCOc1ccc(NC(=O)C2OC3OC(C)(C)OC3C3OC(C)(C)OC23)cc1 (stereo not drawn) | 10.2% (inactive)

Structure (SMILES) | activity change (PNC), negative = inhibition
CC1CCCCN1S(=O)(=O)c1ccc(S(=O)(=O)N(CC(=O)Nc2ccccc2)Cc2cccs2)cc1 (stereo not drawn) | -17.2% (inactive)
Cc1c(C2=CCN(S(=O)(=O)c3ccc(Cl)cc3)CC2)c2ccccc2n1C | 30.7% (inactive)
Cc1cccc2cc3c(N)c(C(=O)N4CCCc5ccccc54)sc3nc12 | -97.5% (active)
CCOC(=O)Cc1csc(NC(=O)CSc2ccc(Br)cc2)n1 | 34.9% (inactive)
CC(NC(=S)Nc1ccc(S(N)(=O)=O)cc1)c1ccc2c(c1)OCO2 (stereo not drawn) | -20.3% (inactive)
CCn1c(COc2cccc(OC)c2)nnc1SCC(=O)N1CCOCC1 | -11.5% (inactive)
Cc1cc(=O)oc2ccc(OCC(=O)O)cc12 | 55.8% (inactive)
CCc1ccc(C2C(C#N)=C(N)N(N(C)C)C3=C2C(=O)CCC3)s1 (stereo not drawn) | 36.4% (inactive)
N#C/C(=C/c1ccc(N2CCCCC2)o1)C(=O)NCCc1c[nH]c2ccccc12 | -86.8% (active)
CCOC(=O)Cc1csc(SCC(=O)NC(C)C23CC4CC(CC(C4)C2)C3)n1 (stereo not drawn) | 20% (inactive)
CCOc1ccc(NC(=O)Nc2cc(C)ccc2OC)cc1 | -3.12% (inactive)
Cc1cc(C)nc(NC(=O)c2cccc([N+](=O)[O-])c2)c1 | 69% (inactive)
O=C(NCCN1CCOCC1)[C@H](Cc1ccccc1)N1C(=O)c2ccccc2C1=O | -13.4% (inactive)
O=C(NCc1ccccc1Cl)C1CCC(CNc2c(N3CCCCC3)c(=O)c2=O)CC1 (stereo not drawn) | 42.7% (inactive)
Cc1ccc(C)c(S(=O)(=O)N2CC(=O)Nc3ccccc32)c1 | -86.7% (active)
O=C(Nc1ccn(Cc2ccccc2)n1)c1n[nH]c([N+](=O)[O-])c1Cl | 5.38% (inactive)
Cc1cccc(N2C(=O)SC(SC(=Nc3ccccc3)Nc3ccccc3)C2=O)c1 (stereo not drawn) | 64.7% (inactive)
CCc1ccc(NC(=O)CSc2nc3ccccc3c(=O)n2CCN2CCOCC2)cc1 | -23.7% (inactive)
CCOc1ccccc1C(=O)NCCCn1ccnc1 | 15.6% (inactive)
COc1ccc(C/C(C)=N/NC(=O)c2cc(C)oc2C)cc1 | 15.4% (inactive)
COc1ccc2nc(NC(=O)[C@@H]3CCCN3C(=O)c3cccs3)sc2c1 | 34.3% (inactive)
